These results are taken from PubChem BioAssay (NCI).

Compounds without any hit were thinned out: in the full panel of roughly 83,000, 20% have a hit.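 Each cell line was grown in a 96-well plate and treated with one concentration of compound for 48 hours. Values below 10 were considered active.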 Calls of active or inactive are those of the source.

The first test relates to HCT-15 colon. The test is described as follows: NCI-60 one-dose screen, 48 h (100 = growth as untreated, 0 = no growth, -100 = all killed). The settings on record: 10 µM unless noted.
For `Clc1ccc(/C=C/c2nc(Nc3ccc(Cl)cc3)c3ccccc3n2)cc1`, the growth is 99% (inactive).
The same measure, in the same setting: next, `CCOC(=O)c1c(C)nc2c(c1N)/C(=C/c1ccc(OC)cc1)C(=O)N2Cc1ccc(F)cc1`: -80.6% (active); `CCCCN1CCN(c2ccc3nc(-c4ccc5nc(-c6cc(OC)c(OC)c(OC)c6)[nH]c5c4)[nH]c3c2)CC1`: 99.2% (inactive); `O=C1CCC(N2C(=O)c3cccc(NCCCC4CCN(CCNC(=O)c5cc6c(o5)C(=O)c5ccccc5C6=O)CC4)c3C2=O)C(=O)N1` (stereo not drawn): -80.8% (active).
Still for that read-out and setting: next, `COc1ccc(-c2cncnc2N)cc1OC`: 103% (inactive).
Take `O=S(=O)(NCCNc1cc(-c2c(-c3cccc(O)c3)nc3sccn23)ccn1)c1ccc(Br)cc1`: the growth was 44.8% (inactive).
The same measure, in the same setting: next, `CC(=O)c1sc(-c2ccccc2)cc1N`: 95.2% (inactive); `Nc1c(C(=O)c2ccccc2)nnc2ncnn12`: 111% (inactive).
As for `CCNCCNc1cc(-c2ccc(C#N)cc2)c(C#N)c2nc3ccccc3n12`, the growth was 33.6% (inactive).
Still for that read-out and setting: next, `Fc1ccc(Nc2nc(Nc3ccc(-c4nc5ccccc5[nH]4)cc3)c3cn[nH]c3n2)cc1`: -41.2% (active); `COc1c(C)cnc(CSc2nc(-c3ccc(C)cc3)cn2-c2ccc(Cl)cc2)c1C`: 98% (inactive).
On the same count and under the same terms, next, `Cc1c2c(cn1Cc1ccccc1)CCc1cn[nH]c1-2`: 99.3% (inactive).
On the same count and under the same terms, for `COc1ccc(O)c(-c2cc(-c3ccccc3)c(C#N)c(=O)[nH]2)c1` the value was 100% (inactive); for `CC(=O)Nc1ccc(C(=O)/C=C/c2ccccc2)cc1`, 77.3% (inactive); for `CCCCCCCC/C=C/CCCCCCCC1=NCC[N+]1(CCO)CCO`, 80.6% (inactive).
On to `Cc1nc(Nc2ccc(NC(=S)Nc3ccccc3)cc2)nc2nc(Nc3cccc(Cl)c3)[nH]c(=O)c12`, for which the growth was 98.2% (inactive).
For `O=[N+]([O-])c1ccc(-c2cc3c(Nc4ccc(Sc5nc6ccccc6s5)c(Cl)c4)ncnc3s2)cc1`, the growth was 23.7% (inactive).
Consider `CC(=[N-])N1CCC[C@@H](Nc2c3ccccc3nc3ccccc23)C1.[Cl][Pt].[NH-]CCC[NH-]`, for which the growth was 48.2% (inactive).
For the molecule `OC(c1cccc(OCc2ccccc2)c1)c1nnc(-c2ccccc2)o1` (stereo not drawn), the growth was 90% (inactive).
Same read-out and setting: next, `COc1ccc(-c2nnc(SCC(=O)NC3=NN=C(c4ccccc4)CS3)o2)cc1`: 106% (inactive).
Same read-out and setting: next, `CC(=O)Nc1cccc(C2=CC(c3ccc(C)cc3)n3ncnc3N2)c1` (stereo not drawn): 99.3% (inactive); `CC(C)OC(=O)NNC(=O)c1ccncc1`: 101% (inactive); `O=C(CC1Sc2ccccc2NC1=O)NNc1ccc(F)cc1` (stereo not drawn): 60.5% (inactive).
On the same count and under the same terms, next, `CCCCCCCSc1ccc(C(=O)O)cc1`: 111% (inactive); `CC(c1ccc(-n2cccn2)cc1)c1cnc(N2CCc3ccc(C(N)=O)cc3C2)s1` (stereo not drawn): 69.3% (inactive); `CCN(CC)CCCNC(=O)c1ccc(N)cc1`: 101% (inactive).
On to `CSc1nc2sc3cc(Cl)ccc3n2c(=N)c1C#N`, for which the growth is 94.7% (inactive).
`CCNCCNc1cc(C2CCCC2)c(C#N)c2nc3ccccc3n12`: the growth is 26.8% (inactive).
On the same count and under the same terms, next, `COc1cc2oc3cc(C)oc(=O)c3c2cc1OC`: 91.9% (inactive).
Same read-out and setting: next, `Cc1nc(Nc2cccc(NC(=O)Nc3ccc(Cl)cc3)c2)c2ccccc2n1`: 77% (inactive); `CCc1c(C(=O)N[C@@H]2c3cc(Cl)ccc3CC[C@@H]2O)[nH]c(C)c1C(C)=O`: 41.1% (inactive).
Turning to `O=C(CC12CC3CC(CC(C3)C1)C2)NCCOCCOCCOCCNC(=O)c1cc2c(o1)C(=O)c1ccccc1C2=O`, the growth was -78.5% (active).
The same measure, in the same setting: next, `Cc1cc2c(F)c(Oc3ncnc(Nc4ccc(N5C[C@@H](C)N[C@@H](C)C5)cc4)c3C#N)cc(F)c2[nH]1`: 0.331% (active); `COc1ccc(NC(=O)c2cccc(-c3cc(=O)c4c(O)c(OC)c(OC)cc4o3)c2)cc1`: 107% (inactive).
On the same count and under the same terms, for `Nc1c(-c2nc3ccc(Br)cc3c(=O)[nH]2)nnn1-c1ccccc1` the value was 79% (inactive); for `CCOc1cc(N)ccc1C(=O)NCCCN(CC)CC`, 106% (inactive); for `CCN(CC)S(=O)(=O)c1ccc(O)c(NC(=O)c2[nH]c(C)c(C(C)=O)c2CCc2ccc(Cl)cc2)c1`, 42.9% (inactive).
Still for that read-out and setting: next, `C=CC(=O)Nc1cccc(C)c1Nc1cc(-c2cccnc2Cc2c(C)c(OC)cc(OC)c2C)ncn1`: 42.3% (inactive); `CC(C)c1ccc(C(=O)OC(=O)c2ccc(C(C)C)cc2)cc1`: 95.1% (inactive).

In a further test the test system is HT29 colon. The description is as above. The settings on record: 10 µM unless noted.
As for `Clc1ccc(/C=C/c2nc(Nc3ccc(Cl)cc3)c3ccccc3n2)cc1`, the growth was 112% (inactive).
On to `CCOC(=O)c1c(C)nc2c(c1N)/C(=C/c1ccc(OC)cc1)C(=O)N2Cc1ccc(F)cc1`, for which the growth was -75.9% (active).
The same measure, in the same setting: for `CCCCN1CCN(c2ccc3nc(-c4ccc5nc(-c6cc(OC)c(OC)c(OC)c6)[nH]c5c4)[nH]c3c2)CC1` the value was 56% (inactive).
The same measure, in the same setting: next, `O=C1CCC(N2C(=O)c3cccc(NCCCC4CCN(CCNC(=O)c5cc6c(o5)C(=O)c5ccccc5C6=O)CC4)c3C2=O)C(=O)N1` (stereo not drawn): 1.94% (active).
The same measure, in the same setting: for `COc1ccc(-c2cncnc2N)cc1OC` the value was 111% (inactive); for `O=S(=O)(NCCNc1cc(-c2c(-c3cccc(O)c3)nc3sccn23)ccn1)c1ccc(Br)cc1`, 51% (inactive); for `CC(=O)c1sc(-c2ccccc2)cc1N`, 88.7% (inactive).
In the case of `Nc1c(C(=O)c2ccccc2)nnc2ncnn12`, the growth was 100% (inactive).
On the same count and under the same terms, next, `CCNCCNc1cc(-c2ccc(C#N)cc2)c(C#N)c2nc3ccccc3n12`: 4.72% (active); `Fc1ccc(Nc2nc(Nc3ccc(-c4nc5ccccc5[nH]4)cc3)c3cn[nH]c3n2)cc1`: -8.84% (active).
On the same count and under the same terms, for `COc1c(C)cnc(CSc2nc(-c3ccc(C)cc3)cn2-c2ccc(Cl)cc2)c1C` the value was 73.8% (inactive); for `Cc1c2c(cn1Cc1ccccc1)CCc1cn[nH]c1-2`, 94.5% (inactive); for `COc1ccc(O)c(-c2cc(-c3ccccc3)c(C#N)c(=O)[nH]2)c1`, 118% (inactive).
Consider `CC(=O)Nc1ccc(C(=O)/C=C/c2ccccc2)cc1`, for which the growth was 44.6% (inactive).
Still for that read-out and setting: next, `CCCCCCCC/C=C/CCCCCCCC1=NCC[N+]1(CCO)CCO`: 13% (inactive).
As for `Cc1nc(Nc2ccc(NC(=S)Nc3ccccc3)cc2)nc2nc(Nc3cccc(Cl)c3)[nH]c(=O)c12`, the growth was 114% (inactive).
Regarding `O=[N+]([O-])c1ccc(-c2cc3c(Nc4ccc(Sc5nc6ccccc6s5)c(Cl)c4)ncnc3s2)cc1`, the growth is 13.9% (inactive).
The same measure, in the same setting: next, `CC(=[N-])N1CCC[C@@H](Nc2c3ccccc3nc3ccccc23)C1.[Cl][Pt].[NH-]CCC[NH-]`: 1.38% (active); `OC(c1cccc(OCc2ccccc2)c1)c1nnc(-c2ccccc2)o1` (stereo not drawn): 116% (inactive); `COc1ccc(-c2nnc(SCC(=O)NC3=NN=C(c4ccccc4)CS3)o2)cc1`: 96.1% (inactive).
Still for that read-out and setting: for `CC(=O)Nc1cccc(C2=CC(c3ccc(C)cc3)n3ncnc3N2)c1` (stereo not drawn) the value was 109% (inactive); for `CC(C)OC(=O)NNC(=O)c1ccncc1`, 110% (inactive); for `O=C(CC1Sc2ccccc2NC1=O)NNc1ccc(F)cc1` (stereo not drawn), 98.5% (inactive).
Take `CCCCCCCSc1ccc(C(=O)O)cc1`: the growth is 112% (inactive).
On the same count and under the same terms, next, `CC(c1ccc(-n2cccn2)cc1)c1cnc(N2CCc3ccc(C(N)=O)cc3C2)s1` (stereo not drawn): 81.3% (inactive); `CCN(CC)CCCNC(=O)c1ccc(N)cc1`: 100% (inactive); `CSc1nc2sc3cc(Cl)ccc3n2c(=N)c1C#N`: 33% (inactive).
In the case of `CCNCCNc1cc(C2CCCC2)c(C#N)c2nc3ccccc3n12`, the growth is -9.9% (active).
On to `COc1cc2oc3cc(C)oc(=O)c3c2cc1OC`, for which the growth was 91.5% (inactive).
Still for that read-out and setting: next, `Cc1nc(Nc2cccc(NC(=O)Nc3ccc(Cl)cc3)c2)c2ccccc2n1`: 80.8% (inactive); `CCc1c(C(=O)N[C@@H]2c3cc(Cl)ccc3CC[C@@H]2O)[nH]c(C)c1C(C)=O`: 66.9% (inactive).
The same measure, in the same setting: for `O=C(CC12CC3CC(CC(C3)C1)C2)NCCOCCOCCOCCNC(=O)c1cc2c(o1)C(=O)c1ccccc1C2=O` the value was 1.17% (active); for `Cc1cc2c(F)c(Oc3ncnc(Nc4ccc(N5C[C@@H](C)N[C@@H](C)C5)cc4)c3C#N)cc(F)c2[nH]1`, -47.6% (active).
`COc1ccc(NC(=O)c2cccc(-c3cc(=O)c4c(O)c(OC)c(OC)cc4o3)c2)cc1`: the growth was 87.7% (inactive).
Take `Nc1c(-c2nc3ccc(Br)cc3c(=O)[nH]2)nnn1-c1ccccc1`: the growth is 58.8% (inactive).
The same measure, in the same setting: next, `CCOc1cc(N)ccc1C(=O)NCCCN(CC)CC`: 102% (inactive); `CCN(CC)S(=O)(=O)c1ccc(O)c(NC(=O)c2[nH]c(C)c(C(C)=O)c2CCc2ccc(Cl)cc2)c1`: 101% (inactive); `C=CC(=O)Nc1cccc(C)c1Nc1cc(-c2cccnc2Cc2c(C)c(OC)cc(OC)c2C)ncn1`: 5.04% (active).
Same read-out and setting: next, `CC(C)c1ccc(C(=O)OC(=O)c2ccc(C(C)C)cc2)cc1`: 112% (inactive).
